According to PubChem BioAssay (Tox21):
Inconclusive results are not listed. Activity calls are given as the source filed them. Unless noted, calls come from the whole dose curve; as a rule, active = well fitted curve in the direction sought with a large enough effect in the repeat runs; inconclusive = weak or mixed curves; inactive = no such curve, though single readings can be large; an effect the other way counts as inactive or inconclusive.

Legend:
[1] = qHTS assay to test for compound auto fluorescence at 535 nm (green) in HEK293 cells (AID 720680)
[2] = qHTS assay to test for compound auto fluorescence at 460 nm (blue) in HEK293 cell free culture (AID 720681)
Method in brief: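 Compounds were added to cell-free DMEM with 10% FBS and fluorescence read directly. The blue channel used 405 nm excitation and 460 nm emission, with triamterene as the reference fluorophore.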

[3] = qHTS assay to test for compound auto fluorescence at 535 nm (green) in HEK293 cell free culture (AID 720682)
Method in brief: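 DMEM + 10% FBS, cell-free; cpd or DMSO pinned in; Ex485/Em535 read; output as fluorescein-equivalent signal.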

[4] = qHTS assay to test for compound auto fluorescence at 590 nm (red) in HEK293 cell free culture (AID 720683)
Method in brief: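 Cell-free wells of DMEM with 10% FBS received compound, and intrinsic fluorescence was read at excitation/emission 540/590 nm. Values expressed as equivalence to Rose Bengal sodium.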

[5] = qHTS assay to test for compound auto fluorescence at 460 nm (blue) in HepG2 cell free culture (AID 720685)
Method in brief: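 Compound (23 nL) or DMSO pinned into cell-free MEM with 10% FBS; blue fluorescence read at 405/460 nm excitation/emission, expressed as auto-fluorescence equivalency to triamterene.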

[6] = qHTS assay to test for compound auto fluorescence at 535 nm (green) in HepG2 cell free culture (AID 720686)
[7] = biological target: Glucocorticoid receptor (Homo sapiens) (UniProt P04150); experiment: qHTS assay to identify small molecule agonists of the glucocorticoid receptor (GR) signaling pathway (AID 720691; active = well fitted activation curve with a large enough effect in the signal ratio in the repeat runs, not every such curve was filed as active; the % refers to the signal ratio)
Chain of Glucocorticoid receptor (Homo sapiens) (P04150 whole entry, looked up): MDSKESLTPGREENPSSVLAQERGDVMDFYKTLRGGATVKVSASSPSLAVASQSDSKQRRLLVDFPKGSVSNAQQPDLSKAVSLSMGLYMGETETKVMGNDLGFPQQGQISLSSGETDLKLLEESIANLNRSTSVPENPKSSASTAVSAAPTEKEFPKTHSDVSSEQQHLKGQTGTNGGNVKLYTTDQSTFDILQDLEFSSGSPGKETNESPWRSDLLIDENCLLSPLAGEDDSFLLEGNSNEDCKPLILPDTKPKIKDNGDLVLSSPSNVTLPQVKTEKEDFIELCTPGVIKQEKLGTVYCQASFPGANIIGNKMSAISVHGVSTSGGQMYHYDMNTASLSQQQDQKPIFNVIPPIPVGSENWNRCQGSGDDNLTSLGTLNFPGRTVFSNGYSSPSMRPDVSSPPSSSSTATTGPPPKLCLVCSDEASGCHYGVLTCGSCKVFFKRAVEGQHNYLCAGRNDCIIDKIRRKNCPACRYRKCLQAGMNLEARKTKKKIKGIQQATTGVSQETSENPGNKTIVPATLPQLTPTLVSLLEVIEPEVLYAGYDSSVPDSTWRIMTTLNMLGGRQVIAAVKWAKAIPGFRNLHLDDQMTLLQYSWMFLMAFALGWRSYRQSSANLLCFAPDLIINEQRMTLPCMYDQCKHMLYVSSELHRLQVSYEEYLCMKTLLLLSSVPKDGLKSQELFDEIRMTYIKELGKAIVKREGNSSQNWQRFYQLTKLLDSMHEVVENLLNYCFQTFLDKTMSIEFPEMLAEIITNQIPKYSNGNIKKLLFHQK
Method in brief: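 Agonist mode in a HeLa line carrying a GRE-controlled beta-lactamase reporter. Compounds act for 18 h at 37 C before a 2 h room-temperature FRET substrate step and fluorescence reading.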

[8] = biological target: Glucocorticoid receptor (Homo sapiens) (UniProt P04150); experiment: qHTS assay to identify small molecule antagonists of the glucocorticoid receptor (GR) signaling pathway (AID 720692; active = well fitted inhibition curve with a large enough effect in the signal ratio in the repeat runs, not every such curve was filed as active; the % refers to the signal ratio)
Method in brief: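 Cells plated, rested 4 h at 37 C/5% CO2; compounds in DMSO pin-transferred; dexamethasone added to 5 nM final; 18 h at 37 C; B/G FRET substrate added, 2 h room temperature; fluorescence measured.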

[9] = qHTS assay to identify small molecule antagonists of the glucocorticoid receptor (GR) signaling pathway - cell viability counter screen (AID 720693); note: nearly all actives have a fitted effect of over 55% in size
[10] = qHTS assay for identifying genotoxic compounds that show differential cytotoxicity against isogenic chicken DT40 cell lines with known DNA damage response pathways - wild type cell line (AID 743012); note: nearly all actives have a fitted effect of over 60% in size
Method in brief: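 Cells (DT40 wild type, 300/well) are treated with DMSO-dissolved compounds after a ~0.5 h pre-incubation and kept 40 h at 37 C/5% CO2. Viability is then measured by CellTiter-Glo luminescence following 30 min at room temperature.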

[11] = qHTS assay for identifying genotoxic compounds that show differential cytotoxicity against isogenic chicken DT40 cell lines with known DNA damage response pathways - Rev3 mutant cell line (AID 743014); note: nearly all actives have a fitted effect of over 55% in size
[12] = qHTS assay for identifying genotoxic compounds that show differential cytotoxicity against isogenic chicken DT40 cell lines with known DNA damage response pathways - Rad54/Ku70 mutant cell line (AID 743015); note: nearly all actives have a fitted effect of over 60% in size
[13] = qHTS assay to identify small molecule antagonists of the androgen receptor (AR) signaling pathway - cell viability counter screen (AID 743033; note: nearly all actives have a fitted effect of over 45% in size)
[14] = qHTS assay to identify small molecule antagonists of the androgen receptor (AR) signaling pathway using the MDA cell line - cell viability counter screen (AID 743041; note: nearly all actives have a fitted effect of over 45% in size)
Method in brief: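 MDA-kb2 AR-luc cells (MMTV-luciferase, AR/GR responsive) treated with compounds plus R1881 agonist for 16 h at 37C. CellTiter-Fluor added at 15.5 h; fluorescence read after 30 min in the same wells.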

[15] = qHTS assay to test for compound auto fluorescence at 460 nm (blue) in HepG2 cells (AID 720687)
Method in brief: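 HepG2 cells in MEM with 10% FBS, attached overnight at 37 C, were exposed to compound or DMSO for 1 hr at 37 C, 5% CO2. Blue fluorescence was read at 405/460 nm, with triamterene as reference fluorophore.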

[16] = biological target: Androgen receptor (Homo sapiens) (UniProt P10275); experiment: qHTS assay to identify small molecule antagonists of the androgen receptor (AR) signaling pathway (AID 743035; active = well fitted inhibition curve with a large enough effect in the signal ratio in the repeat runs, not every such curve was filed as active; the % refers to the signal ratio)
Chain of Androgen receptor (Homo sapiens) (P10275 whole entry, looked up): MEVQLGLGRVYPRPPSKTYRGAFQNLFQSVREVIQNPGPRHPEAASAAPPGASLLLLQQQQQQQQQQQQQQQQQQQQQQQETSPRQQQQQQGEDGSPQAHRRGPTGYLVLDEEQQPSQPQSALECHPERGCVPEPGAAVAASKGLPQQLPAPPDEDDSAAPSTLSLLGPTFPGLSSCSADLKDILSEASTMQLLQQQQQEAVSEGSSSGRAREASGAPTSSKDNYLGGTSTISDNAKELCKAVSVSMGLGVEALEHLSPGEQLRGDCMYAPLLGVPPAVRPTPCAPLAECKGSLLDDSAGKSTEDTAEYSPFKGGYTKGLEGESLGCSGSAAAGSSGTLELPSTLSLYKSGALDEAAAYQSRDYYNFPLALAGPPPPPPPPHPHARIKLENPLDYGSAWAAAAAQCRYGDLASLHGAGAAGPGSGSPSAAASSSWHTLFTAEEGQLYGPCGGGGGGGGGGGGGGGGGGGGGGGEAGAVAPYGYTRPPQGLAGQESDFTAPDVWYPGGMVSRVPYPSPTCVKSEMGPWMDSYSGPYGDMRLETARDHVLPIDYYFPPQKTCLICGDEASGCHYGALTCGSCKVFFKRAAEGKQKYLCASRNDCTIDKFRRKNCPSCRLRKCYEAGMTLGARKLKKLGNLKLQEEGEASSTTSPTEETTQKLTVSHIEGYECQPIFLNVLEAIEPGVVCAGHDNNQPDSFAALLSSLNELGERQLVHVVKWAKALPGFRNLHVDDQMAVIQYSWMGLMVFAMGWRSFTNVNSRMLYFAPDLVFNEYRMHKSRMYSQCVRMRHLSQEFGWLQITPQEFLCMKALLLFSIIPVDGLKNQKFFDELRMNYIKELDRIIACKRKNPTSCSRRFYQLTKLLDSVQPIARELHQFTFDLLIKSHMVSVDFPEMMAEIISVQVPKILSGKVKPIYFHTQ
Method in brief: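 Antagonism is scored as loss of R1881-driven beta-lactamase reporter expression in HEK293 cells carrying the reporter under a UAS element, after 16 h co-treatment at 37C and a 2 h room-temperature FRET substrate read.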

[17] = biological target: Androgen receptor (Homo sapiens) (UniProt P10275); experiment: qHTS assay to identify small molecule agonists of the androgen receptor (AR) signaling pathway using the MDA cell line (AID 743040; note: nearly all actives have a fitted effect of over 20% in size)
Method in brief: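 MDA-kb2 breast carcinoma cells carrying MMTV-luciferase (responsive to AR and GR), plated 5 h then treated 16 h with compounds at 37C, 0% CO2. Read-out was ONE-Glo luminescence after 30 min at room temperature.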

[18] = biological target: Androgen receptor (Homo sapiens) (UniProt P10275); experiment: qHTS assay to identify small molecule antagonists of the androgen receptor (AR) signaling pathway using the MDA cell line (AID 743042; note: nearly all actives have a fitted effect of over 55% in size)
Method in brief: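 MDA-kb2 breast carcinoma cells carrying MMTV-luciferase (AR/GR responsive) were co-treated with compounds and the agonist R1881 for 16 h at 37C. Inhibition read as ONE-Glo luminescence; CellTiter-Fluor fluorescence measured in parallel for cytotoxicity.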

[19] = qHTS assay to test for compound auto fluorescence at 590 nm (red) in HepG2 cell free culture (AID 720684)
Method in brief: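 Compound was pinned into wells holding MEM with 10% FBS and no cells, and red fluorescence was read at Ex/Em 540/590 nm. Signal is expressed as auto fluorescence equivalency relative to Rose Bengal sodium.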
% is set by controls: 0 for no effect and ±100 for the full control effect.

NCCCC[C@H](N[C@@H](CCc1ccccc1)C(=O)O)C(=O)N1CCC[C@H]1C(=O)O
inactive: fluorescence, % of fluorescein [1] -0.012% [at 18.6 µM] | fluorescence, % of fluorescent control [2] -0.095% [at 18.6 µM] | activity change [3] -0.028% [at 18.6 µM] | fluorescence, % of fluorescent control [4] 0.14% [at 18.6 µM] | fluorescence, % of fluorescent control [5] -0.005% [at 18.6 µM] | fluorescence, % of fluorescein control [6] -0.127% [at 18.6 µM] | Potency [7] | Potency [8] | outcome [9] | Potency [10] | Potency [11] | Potency [12] | outcome [13] | Potency [14]

CCO[Si](OCC)(OCC)c1ccccc1
inactive: outcome [1] | outcome [2] | outcome [3] | outcome [4] | outcome [5] | outcome [6] | Potency [7] | Potency [8] | outcome [9] | Potency [10] | Potency [11] | Potency [12] | outcome [13] | Potency [14]

O=CN(CCO)CCO
inactive: outcome [1] | outcome [2] | outcome [3] | outcome [4] | outcome [5] | outcome [6] | outcome [15] | Potency [7] | outcome [9] | Potency [10] | Potency [11] | Potency [12] | outcome [13] | Potency [14]

O=C(O)CNC(=O)c1ccc(CO)o1
inactive: outcome [1] | outcome [2] | outcome [3] | outcome [4] | outcome [5] | outcome [6] | outcome [9] | Potency [10] | Potency [11] | Potency [12] | outcome [13] | Potency [14]

CC(C#N)(CCC(=O)O)N=NC(C)(C#N)CCC(=O)O (centres undefined)
inactive: outcome [1] | outcome [2] | outcome [3] | outcome [4] | outcome [5] | outcome [6] | outcome [15] | Potency [7] | Potency [8] | outcome [9] | Potency [10] | Potency [11] | Potency [12] | outcome [13] | Potency [14]

O=C(O)Cc1csc(-c2ccc(Cl)cc2)n1
inactive: outcome [1] | outcome [2] | outcome [3] | outcome [4] | outcome [5] | outcome [6] | outcome [15] | outcome [9] | Potency [11] | Potency [12] | Potency [16] | Potency [17] | Potency [14] | outcome [18]

CC1=CC(=O)[C@H]2C[C@@H]1C2(C)C
inactive: outcome [1] | outcome [2] | outcome [3] | outcome [4] | outcome [5] | outcome [6] | outcome [15] | Potency [7] | Potency [8] | outcome [9] | Potency [10] | Potency [11] | Potency [12] | outcome [13] | Potency [14]

Cc1ccc(C(=O)c2ccc(CC(=O)O)n2C)cc1
inactive: fluorescence, % of fluorescein [1] -0.0701% [at 18.6 µM] | fluorescence, % of fluorescent control [2] 0.0612% [at 18.6 µM] | activity change [3] -0.0078% [at 18.6 µM] | fluorescence, % of fluorescent control [4] 0.0035% [at 18.6 µM] | fluorescence, % of fluorescent control [5] -0.117% [at 18.6 µM] | fluorescence, % of fluorescein control [6] -0.0798% [at 18.6 µM] | fluorescence, % of fluorescent control [15] -0.0013% [at 18.6 µM] | outcome [9] | Potency [10] | Potency [11] | Potency [12] | Potency [17] | Potency [14] | outcome [18]

c1ccc(CCc2ccccc2)cc1
inactive: outcome [1] | outcome [2] | outcome [3] | outcome [4] | outcome [19] | outcome [5] | outcome [6] | outcome [9] | Potency [11] | Potency [12] | outcome [13] | Potency [14]
